# Values joined by “and” are separate entries in the source; they are usually repeats but may differ in a detail not shown here. Equal entries are not always repeated. Inconclusive results are not listed. Where a call stands in place of a potency, no number is given. Unmarked numbers belong to inactive results. Active and inactive are the calls of the source. Calls come from the whole dose curve; as a rule, active = well fitted curve in the direction sought with a large enough effect; inconclusive = small, poorly fitted or top-dose-only effect, or another doubt; inactive = no such curve, though single readings can be large; an effect the other way counts as inactive or inconclusive. Where a SMILES comes first, the peptide text is derived from it. [ ]: non-standard residue; d: D form. ξ: configuration not given here. ξLac(3-iPr) = CC(C)CC(O)C(=O)O; NMeV = CN[CH](C(=O)O)C(C)C; βAla = NCCC(=O)O
# Columns and labels:
# [1] = Primary qHTS for inhibitors of nuclear receptor binding SET domain protein 2 (NSD2) in an isogenic RCH-ACV NSD2 p.E1099K mutant (9B) (AID 1645876)
# [2] = Primary qHTS for inhibitors of nuclear receptor binding SET domain protein 2 (NSD2) in an RCH-ACV wild type WT cells (2C) (AID 1645877)
# Note: nearly all actives have a fitted effect of over 70% in size.
# Potency is the fitted concentration of half-maximal effect.
smiles,measurement,setting,value
CC1=CC(=O)[C@]2(O[C@@H]3O[C@@H](C)[C@H](O)[C@@H](O)[C@H]3OC(=O)/C=C/c3ccccc3)C=CO[C@@H](O[C@@H]3O[C@H](CO)[C@@H](O)[C@H](O)[C@H]3O)[C@H]12,Potency,[1],inactive
same,Potency,[2],inactive
CC(=O)O[C@@H]1[C@@H](OC(=O)/C=C/c2ccccc2)[C@@H](OC(C)=O)[C@H](O[C@H]2[C@@H]3C=CO[C@@H](O[C@@H]4O[C@H](CO)[C@@H](O)[C@H](O)[C@H]4O)[C@@H]3[C@@]3(CO)O[C@@H]23)O[C@H]1C,Potency,[1],inactive
same,Potency,[2],inactive
CC(C)O[C@@H]1O[C@H](CO)[C@@H](O)[C@H](O)[C@H]1O,Potency,[1],inactive
same,Potency,[2],inactive
C[C@@H]1C[C@@H](O)[C@@]23CO[C@@H](O)[C@@H]2CCC[C@@H]3[C@@]12C[C@@H](c1ccoc1)OC2=O,Potency,[1],inactive
same,Potency,[2],inactive
CNC(=O)c1ccccc1Nc1nc(Nc2ccc3c(c2OC)CCC[C@@H](N2CCN(CCO)CC2)C3)ncc1Cl,Potency,[1],6.61 µM (active)
same,Potency,[2],6.61 µM (active)
CC[C@]1(O)CC2CN(CCc3c([nH]c4ccccc34)[C@@](C(=O)OC)(c3cc4c(cc3OC)N(C=O)[C@H]3[C@@](O)(C(=O)OC)[C@H](OC(C)=O)[C@]5(CC)C=CCN6CC[C@]43[C@@H]65)C2)C1 (stereo not given in full),Potency,[1],0.0064 µM (active)
same,Potency,[2],0.0064 µM (active)
COC1CC(OC2CCC3(C)C(=CCC4C3C(OC(C)=O)C(OC(=O)/C=C/c3ccccc3)C3(C)C(C(C)O)CCC43O)C2)OC(C)C1OC1CC(OC)C(OC2OC(C)C(OC3OC(CO)C(O)C(O)C3O)C(OC)C2O)C(C)O1 (stereo not given),"activity change, negative = viability loss",[1],-12.2% [at 9.23 µM]
same,"activity change, negative = cell killing",[2],-17.6% [at 9.23 µM]
C/C=C/C(O)C1OC(=O)CC1Nc1ccc(C(=O)O)cc1 (stereo not given),Potency,[1],inactive
same,Potency,[2],inactive
COc1cc(OC)c(/C=C/S(=O)(=O)Cc2ccc(OC)c(NCC(=O)O)c2)c(OC)c1,Potency,[1],57.8 nM (active) and 59 nM (active)
same,Potency,[2],51.5 nM (active) and 46.8 nM (active)
CC(C)=CCC/C(C)=C/CC/C(C)=C/COC1OC(COC2OCC(OC3OCC(O)C(O)C3O)C(O)C2O)C(O)C(OC2OC(C)C(OC3OC(C)C(OC4OCC(OC5OC(C)C(O)C(O)C5O)C(O)C4O)C(O)C3O)C(O)C2O)C1O (stereo not given),outcome,[1],inactive [at 9.23 µM]
same,outcome,[2],inactive [at 9.23 µM]
O=C1CCC=CC1(O)C(=O)OCc1ccccc1O[C@@H]1O[C@H](CO)[C@@H](O)[C@H](O)[C@H]1O (stereo not given in full),Potency,[1],12.6 µM (active)
same,Potency,[2],5.02 µM (active)
O=C(O)CC(=O)OC[C@H]1O[C@@H](Oc2ccc3c(c2)OC[C@H]2c4cc5c(cc4O[C@@H]32)OCO5)[C@H](O)[C@@H](O)[C@@H]1O,Potency,[1],inactive
same,Potency,[2],inactive
C/C(=C\CCC1(C)C2CCC(C2)C1(C)O)C(=O)O (stereo not given),Potency,[1],inactive
same,Potency,[2],inactive
C=C1CC2C(C)(CCC(=O)O)C(C(C)(C)O)CCC2(C)C2C(=O)OC(C)(C(=O)OC)C(=O)C12C (stereo not given),Potency,[1],inactive
same,Potency,[2],inactive
CC1(C)CCCC2(C)C1CC=C1C(=O)OC(O)C12O (stereo not given),Potency,[1],inactive
same,Potency,[2],inactive
CC(=O)O[C@@H]1c2c(C)coc2C(=O)[C@@]23O[C@@H]2CC[C@H](C)[C@@]13C,Potency,[1],inactive
same,Potency,[2],inactive
O=C(O)C(O[C@@H]1O[C@H](CO[C@@H]2O[C@H](CO)[C@@H](O)[C@H](O)[C@H]2O)[C@@H](O)[C@H](O)[C@H]1O)c1ccccc1 (stereo not given in full),Potency,[1],inactive
same,Potency,[2],inactive
COc1cccc2cc3c(c(O[C@@H]4O[C@H](CO[C@@H]5O[C@H](CO)[C@@H](O)[C@H](O)[C@H]5O)[C@@H](O)[C@H](O)[C@H]4O)c12)C(C)OC3=O (stereo not given in full),Potency,[1],inactive
same,Potency,[2],inactive
CC(C)CC1OC(=O)C2CCCN2C(=O)CCNC(=O)C(Cc2ccccc2)NC(=O)C(C(C)C)N(C)C(=O)C(C(C)C)N(C)C1=O (stereo not given) (cyclo([ξLac(3-iPr)][NMeV][NMeV]F[βAla]P); configuration not given here),Potency,[1],inactive
same,Potency,[2],inactive
CC(C)=CCC[C@](C)(O[C@@H]1O[C@H](CO[C@@H]2O[C@H](CO)[C@@H](O)[C@H](O)[C@H]2O)[C@@H](O)[C@H](O)[C@H]1O)C1CC[C@]2(C)[C@@H]1[C@H](O)CC1[C@@]3(C)CC[C@H](O[C@@H]4O[C@H](CO)[C@@H](O)[C@H](O)[C@H]4O[C@@H]4O[C@H](CO)[C@@H](O)[C@H](O)[C@H]4O)C(C)(C)[C@@H]3CC[C@]12C (stereo not given in full),"activity change, negative = viability loss",[1],-10.6% [at 9.23 µM]
same,"activity change, negative = cell killing",[2],-25.5% [at 9.23 µM]

# Source: PubChem BioAssay (NCATS)
